We go through 39 molecules from PubChem BioAssay AID720517 (National Center for Advancing Translational Sciences (NCATS), 2013).

Results filed as inconclusive are left out. Where a call stands in place of a potency, no number is given. Calls of active or inactive are those of the source. Calls follow the shape of the dose curve; as a rule, active = well fitted activation curve with a large enough effect; inconclusive = small, poorly fitted or top-dose-only effect; inactive = flat fitted curve, though single readings scatter.
Potency is read from the fitted curve at half-maximal effect.

A short description of this experiment: qHTS for Inhibitors of Cell Surface uPA Generation: FP59 Counterscreen for Cherry-picked Compounds. Particulars: FP59 anthrax toxin cytotoxicity counterscreen, cells; series mostly up to 115 µM.
On to `Cc1ccc(NC(=S)N2CCN(Cc3ccc4c(c3)OCO4)CC2)c(C)c1`, for which the Potency result was “inactive”.
On to `O=C(NCC1CCCO1)c1ccc(NC(=O)c2ccc([N+](=O)[O-])cc2)cc1` (centres undefined), for which the Potency result was “inactive”.
With `COc1ccc(-n2ncc3c(=O)n(CC(=O)NC(C)C)cnc32)cc1`, the Potency entry is “inactive”.
The same measure for `O=C(c1ccc(NC(=S)NCc2ccc(Cl)cc2)cc1)N1CCCCC1`: “inactive”.
Consider `CCCCn1c(C2CCCCC2)nc2cc3[nH]c(=O)c(C(C)C)nc3cc21`, for which the Potency entry is “inactive”.
Turning to `COc1ccccc1NC(=O)Cn1nnc(-c2ccccc2NC(=O)c2cc3ccccc3oc2=O)n1`, the Potency result was “inactive”.
As for `COc1ccccc1NNC(=O)C(O)(c1ccccc1OC)c1ccccc1OC`, the entry is “inactive”; as for `CCOC(=O)C1(CC2CCCCO2)CCN(Cc2nccn2-c2cccc(C)c2)CC1` (centres undefined), “inactive”.
As to `CCCCCOC(=O)C1=C(C)NC(=O)NC1c1ccccc1` (centres undefined), the Potency result is “inactive”.
Regarding `COc1ccc(C2=C/C(=C\c3ccccc3OC(C)=O)C(=O)O2)cc1`, the Potency entry is “inactive”.
For the molecule `NC(=O)CC(NC(=O)Cc1cccc2ccccc12)c1ccc(N2CCN(c3ccc(F)cc3)CC2)c([N+](=O)[O-])c1` (centres undefined), the Potency result is “inactive”.
The same measure for `COc1cccc(NC(=O)N2C3CCCC2CC(NC(C)=O)C3)c1` (centres undefined): “inactive”; for `COc1ccc([C@H]2[C@H](C(=O)OC(C)(C)C)N3N=Cc4ccccc4C3C23C(=O)c2ccccc2C3=O)cc1OC` (some centres undefined): “inactive”.
Consider `COc1cc(NC(=S)NCCc2ccc(S(N)(=O)=O)cc2)c(OC)cc1Cl`, for which the Potency entry was “inactive”.
Consider `CC(=O)Nc1ccc(OS(=O)(=O)c2c(C)cc(C)cc2C)cc1`, for which the Potency entry is “inactive”.
As to `O=C(NCCN1CCOCC1)c1ccccc1Cl`, the Potency entry was “inactive”.
`COCCOC(=O)C1=C(C)NC(=O)NC1c1cccc2ccccc12` (centres undefined): the Potency result was “inactive”.
As for `CC1(C)CC(CCC(=O)NC(=S)Nc2ccccc2Cl)C(=O)O1` (centres undefined), the Potency entry is “inactive”.
`CCOc1cc(C(=O)OCC(=O)c2cc(C)n(CC3CCCO3)c2C)ccc1OCC(=O)N1CCOCC1` (centres undefined): the Potency entry was “inactive”.
The same measure for `CCC(COC)NC(=O)CCc1nnc(Cc2c[nH]c3ccccc23)o1` (centres undefined): “inactive”; for `CN(C)c1cccc(C(=O)N(C)C2CCCN(Cc3ccccc3F)C2)c1` (centres undefined): 52.1 µM (active); for `CC(=O)Oc1ccccc1C(=O)Nc1ccccc1C(=O)N1CCCC1`: “inactive”.
For `CC1(C)S[C@@H]2[C@H](NC(=O)C(C(=O)O)c3ccccc3)C(=O)N2[C@H]1C(=O)O` (some centres undefined), the Potency entry was “inactive”.
In the case of `CCOC(=O)Oc1c(OC)cc(C(=O)O[C@@H]2C[C@@H]3CN4CCc5c([nH]c6cc(OC)ccc56)[C@H]4C[C@@H]3[C@H](C(=O)OC)[C@H]2OC)cc1OC`, the Potency entry was “inactive”.
Regarding `Cc1[nH]c2ccc(C(=O)OC(C)C(=O)NC3CCCCC3C)cc2c1C` (centres undefined), the Potency entry is “inactive”.
For `O=C(CSc1ccc([N+](=O)[O-])cn1)Nc1nccs1`, the Potency entry was “inactive”.
Take `O=C(N/C(=C\c1cccc([N+](=O)[O-])c1)C(=O)N1CCOCC1)c1ccc([N+](=O)[O-])cc1`: the Potency entry is “inactive”.
For the molecule `Cc1[nH]c2ccccc2c1C(=O)C(C)OC(=O)c1ccccc1NCCO` (centres undefined), the Potency result was “inactive”.
`CN(C)c1cccc(Oc2nc3c(c(=O)n(C)c(=O)n3C)n2C)c1`: the Potency result was “inactive”.
Consider `COc1cc(NC(=O)CSc2nnc3ccc(-c4ccncc4)nn23)cc(OC)c1`, for which the Potency entry was “inactive”.
As for `CCCCN(CC(=O)NCc1ccc(F)cc1)C(=O)c1ccco1`, the entry is “inactive”; as for `CCO[C@H]1OC(C(=O)N2CCCCCCC2)=C[C@@H](c2ccc(C(F)(F)F)cc2)[C@@H]1CCCO`, “inactive”.
Take `CCOc1ccccc1CN1CCCC(CNS(=O)(=O)c2ccc(OC)cc2)C1` (centres undefined): the Potency entry was “inactive”.
The same measure for `O=S(=O)(/N=C(/c1ccccc1)N1CCOCC1)c1ccc(F)cc1F`: “inactive”.
For `O=C(c1cc2cc([N+](=O)[O-])ccc2s1)N1CCOCC1`, the Potency entry is “inactive”.
`CC1(c2cccc([N+](=O)[O-])c2)CC(C)(C)N(C(=O)c2ccccc2)c2ccccc21` (centres undefined): the Potency result was “inactive”.
Turning to `O=[N+]([O-])c1cccc(-c2noc(-c3cccs3)n2)c1`, the Potency result is “inactive”.
On to `CCCCNc1c(-c2ccc(-c3cccc(Cl)c3)cc2)nc2ccccn12`, for which the Potency result is “inactive”.
The same measure for `COC(=O)/C(C#N)=C\c1c(OC)[nH]c2ccccc12`: “inactive”.
